Measurements from PubChem BioAssay (NCATS).
Results filed as inconclusive are left out. Where a call stands in place of a potency, no number is given. Values without a mark were called inactive. Active and inactive are the calls of the source. Calls follow the shape of the dose curve; as a rule, active = well fitted cell-killing curve with a large enough effect; inconclusive = small, poorly fitted or top-dose-only effect, or effect the other way; inactive = flat fitted curve, though single readings scatter.

test system: CAOV3; experiment: Primary qHTS to identify gynecologic anti-cancer compounds using libraries of approved drugs and bioactive compounds (AID 1345084); details: Gynecologic cancer cell panel viability, ATPlite luminescence, 48 h; series mostly up to 57.5 µM; also: nearly all actives have a fitted effect of over 55% in size
Procedure, shortened: (§1)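 Cell viability after 48 h drug treatment, ATPlite luminescence readout; five doses.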
Potency is read from the fitted curve at half-maximal effect.

For O=C(O)c1cc2cccc([N+](=O)[O-])c2[nH]1, which Potency is on record?
Its Potency is “inactive”.

How did the Potency turn out when CC(C)c1cc(CNc2nc(Nc3cc(C4CC4)[nH]n3)cc(N3CCN(C)CC3)n2)on1 was run?
The Potency was 0.282 µM (active).

COc1ccc(C(=O)Nc2ncc(-c3ccc(C(=O)O)cc3)s2)cc1 was tested. Which Potency did it give?
Its Potency is 6.31 µM (active).

For CC(C)c1cc(C(=O)N2CC[C@H](NC(=O)C3CC3)C2)n[nH]1, which Potency is on record?
The Potency was “inactive”.

How did the Potency turn out when C[C@@H]1CCC2C(C)(C)[C@H](O)CC[C@]2(C)[C@@]12Cc1c(O)cc3c(c1O2)CNC3=O (some centres undefined) was run?
Its Potency is “inactive”.

For CC1=C(C(=O)O[C@@H]2O[C@H](COC3OCC(O)C(O)C3O)[C@@H](O)[C@H](O)[C@H]2O)C(C)(C)CCC1 (some centres undefined), which Potency is on record?
The Potency was “inactive”.

With Cc1nc(Nc2n[nH]c3c2CN(C(=O)NC(CN(C)C)c2ccccc2)C3(C)C)c2sccc2n1 (centres undefined) as the compound, how does the Potency read?
Its Potency is 1.41 µM (active).

Cc1onc(C(=O)N2CCN(C(c3ccc(Cl)cc3)c3ccc(Cl)cc3)CC2)c1[N+](=O)[O-] was tested. Which Potency did it give?
Its Potency is 2.24 µM (active).

For COc1ncc(Nc2ncc([C@@H](C)N3CCN(S(C)(=O)=O)CC3)cc2-c2nc(C)nc(N)n2)cc1F, which Potency is on record?
The Potency was “inactive”.

For COc1ccc(F)cc1-c1cc(NC(=O)[C@@H]2CCCNC2)ncc1Cl, which Potency is on record?
Its Potency is “inactive”.

For O=S(=O)(c1ccccc1)c1cnc2c(N3CCNCC3)cccc2c1, which Potency is on record?
The Potency was “inactive”.

CC[C@]1(O)CC2CN(CCc3c([nH]c4ccccc34)[C@@](C(=O)OC)(c3cc4c(cc3OC)N(C=O)[C@H]3[C@@](O)(C(=O)OC)[C@H](OC(C)=O)[C@]5(CC)C=CCN6CC[C@]43[C@@H]65)C2)C1 (some centres undefined) was tested. Which Potency did it give?
Its Potency is “inactive”.

For CC1(CCOC2OC(CO)C(O)C(O)C2O)CCC23OC2(C1)C(O)CC1C(C)(C(=O)O)CCCC13C (centres undefined), which Potency is on record?
Its Potency is “inactive”.

Which Potency does the source give for O=C1N=C(N2CCOCC2)CN1c1ccc(Cl)cc1 here?
The Potency was “inactive”.

Which Potency does the source give for CC(C)c1c2cc(-c3ccnc(NC4CCC(NC5CCOCC5)CC4)n3)ccc2nn1C (centres undefined) here?
The Potency was “inactive”.

With CC1=C(C(=O)OCc2ccccc2)C(c2ccc(-c3ccccc3)cc2)NC(=O)N1CCCCCC(=O)O (centres undefined) as the compound, how does the Potency read?
Its Potency is “inactive”.

How did the Potency turn out when CC(C)CCC[C@@H](C)[C@H]1CC[C@H]2[C@@H]3CC(=O)[C@H]4C[C@@H](O)CC[C@]4(C)[C@H]3CC[C@]12C was run?
Its Potency is “inactive”.

How did the Potency turn out when O=C(NCc1ccc(S(=O)(=O)c2cc(F)cc(F)c2)cc1)c1ccc2nccn2c1 was run?
The Potency was 0.316 µM (active).

How did the Potency turn out when Cc1ccc(C(=O)Nc2noc3ccccc23)cc1 was run?
The Potency was 15.8 µM (active).

Which Potency does the source give for CCC1C(=O)OC23C=C[C@@H]4C(C(=O)O)=CO[C@H](O[C@@H]12)[C@@H]43 (some centres undefined) here?
Its Potency is “inactive”.

test system: CASKI; experiment: as above; details: Gynecologic cancer cell panel viability, ATPlite luminescence, 48 h; series mostly up to 57.5 µM
Procedure, shortened: as §1

How did the Potency turn out when O=C(O)c1cc2cccc([N+](=O)[O-])c2[nH]1 was run?
The Potency was “inactive”.

For CC(C)c1cc(CNc2nc(Nc3cc(C4CC4)[nH]n3)cc(N3CCN(C)CC3)n2)on1, which Potency is on record?
Its Potency is 2.82 µM (active).

COc1ccc(C(=O)Nc2ncc(-c3ccc(C(=O)O)cc3)s2)cc1 was tested. Which Potency did it give?
Its Potency is 17.8 µM (active).

Which Potency does the source give for CC(C)c1cc(C(=O)N2CC[C@H](NC(=O)C3CC3)C2)n[nH]1 here?
Its Potency is “inactive”.

Which Potency does the source give for CC1=C(C(=O)O[C@@H]2O[C@H](COC3OCC(O)C(O)C3O)[C@@H](O)[C@H](O)[C@H]2O)C(C)(C)CCC1 (some centres undefined) here?
Its Potency is “inactive”.

For Cc1nc(Nc2n[nH]c3c2CN(C(=O)NC(CN(C)C)c2ccccc2)C3(C)C)c2sccc2n1 (centres undefined), which Potency is on record?
Its Potency is 3.98 µM (active).

How did the Potency turn out when Cc1onc(C(=O)N2CCN(C(c3ccc(Cl)cc3)c3ccc(Cl)cc3)CC2)c1[N+](=O)[O-] was run?
Its Potency is “inactive”.

How did the Potency turn out when COc1ncc(Nc2ncc([C@@H](C)N3CCN(S(C)(=O)=O)CC3)cc2-c2nc(C)nc(N)n2)cc1F was run?
The Potency was 0.398 µM (active).

For COc1ccc(F)cc1-c1cc(NC(=O)[C@@H]2CCCNC2)ncc1Cl, which Potency is on record?
The Potency was 0.891 µM (active).

For O=S(=O)(c1ccccc1)c1cnc2c(N3CCNCC3)cccc2c1, which Potency is on record?
The Potency was “inactive”.

CC[C@]1(O)CC2CN(CCc3c([nH]c4ccccc34)[C@@](C(=O)OC)(c3cc4c(cc3OC)N(C=O)[C@H]3[C@@](O)(C(=O)OC)[C@H](OC(C)=O)[C@]5(CC)C=CCN6CC[C@]43[C@@H]65)C2)C1 (some centres undefined) was tested. Which Potency did it give?
The Potency was 0.0891 µM (active).

For CC1(CCOC2OC(CO)C(O)C(O)C2O)CCC23OC2(C1)C(O)CC1C(C)(C(=O)O)CCCC13C (centres undefined), which Potency is on record?
Its Potency is “inactive”.

With O=C1N=C(N2CCOCC2)CN1c1ccc(Cl)cc1 as the compound, how does the Potency read?
Its Potency is “inactive”.

Which Potency does the source give for CC(C)c1c2cc(-c3ccnc(NC4CCC(NC5CCOCC5)CC4)n3)ccc2nn1C (centres undefined) here?
The Potency was 0.631 µM (active).

With CC1=C(C(=O)OCc2ccccc2)C(c2ccc(-c3ccccc3)cc2)NC(=O)N1CCCCCC(=O)O (centres undefined) as the compound, how does the Potency read?
The Potency was “inactive”.

CC(C)CCC[C@@H](C)[C@H]1CC[C@H]2[C@@H]3CC(=O)[C@H]4C[C@@H](O)CC[C@]4(C)[C@H]3CC[C@]12C was tested. Which Potency did it give?
The Potency was “inactive”.

For Cc1ccc(C(=O)Nc2noc3ccccc23)cc1, which Potency is on record?
Its Potency is 22.4 µM (active).

How did the Potency turn out when CCC1C(=O)OC23C=C[C@@H]4C(C(=O)O)=CO[C@H](O[C@@H]12)[C@@H]43 (some centres undefined) was run?
Its Potency is “inactive”.

test system: Es-2; experiment: as above; details: Gynecologic cancer cell panel viability, ATPlite luminescence, 48 h; series mostly up to 57.5 µM
Procedure, shortened: as §1

Which Potency does the source give for O=C(O)c1cc2cccc([N+](=O)[O-])c2[nH]1 here?
Its Potency is “inactive”.

How did the Potency turn out when COc1cc(C(=O)NC2CCN(C)CC2)c(F)cc1Nc1ncc2c(n1)N(C1CCCC1)CC(F)(F)C(=O)N2C was run?
Its Potency is 35.5 µM (active).

Which Potency does the source give for CC(C)c1cc(CNc2nc(Nc3cc(C4CC4)[nH]n3)cc(N3CCN(C)CC3)n2)on1 here?
Its Potency is 7.94 µM (active).

With COc1ccc(C(=O)Nc2ncc(-c3ccc(C(=O)O)cc3)s2)cc1 as the compound, how does the Potency read?
The Potency was 31.6 µM (active).

CC(C)c1cc(C(=O)N2CC[C@H](NC(=O)C3CC3)C2)n[nH]1 was tested. Which Potency did it give?
Its Potency is “inactive”.

With CC1=C(C(=O)O[C@@H]2O[C@H](COC3OCC(O)C(O)C3O)[C@@H](O)[C@H](O)[C@H]2O)C(C)(C)CCC1 (some centres undefined) as the compound, how does the Potency read?
Its Potency is “inactive”.

Cc1nc(Nc2n[nH]c3c2CN(C(=O)NC(CN(C)C)c2ccccc2)C3(C)C)c2sccc2n1 (centres undefined) was tested. Which Potency did it give?
The Potency was 7.94 µM (active).

For Cc1onc(C(=O)N2CCN(C(c3ccc(Cl)cc3)c3ccc(Cl)cc3)CC2)c1[N+](=O)[O-], which Potency is on record?
Its Potency is 1 µM (active).

For COc1ncc(Nc2ncc([C@@H](C)N3CCN(S(C)(=O)=O)CC3)cc2-c2nc(C)nc(N)n2)cc1F, which Potency is on record?
The Potency was “inactive”.

How did the Potency turn out when COc1ccc(F)cc1-c1cc(NC(=O)[C@@H]2CCCNC2)ncc1Cl was run?
Its Potency is 0.794 µM (active).

How did the Potency turn out when O=S(=O)(c1ccccc1)c1cnc2c(N3CCNCC3)cccc2c1 was run?
The Potency was “inactive”.

Which activity change, negative = cytotoxicity does the source give for C[C@@H]1O[C@@H](O[C@H]2[C@H](O[C@H]3[C@H](O[C@H]4CC[C@@]5(C)C(CC[C@]6(C)C5CC=C5[C@@H]7CC(C)(C)CC[C@]7(C(=O)O[C@@H]7O[C@H](CO)[C@@H](O[C@@H]8O[C@@H](C)[C@H](O)[C@@H](O)[C@H]8O)[C@H](O)[C@H]7O)CC[C@]56C)C4(C)C)OC[C@H](O)[C@@H]3O)O[C@H](CO)[C@@H](O)[C@@H]2O)[C@H](O)[C@H](O)[C@H]1O (some centres undefined) here?
The activity change, negative = cytotoxicity was -47.2% [at 6.55 µM].

With CC[C@]1(O)CC2CN(CCc3c([nH]c4ccccc34)[C@@](C(=O)OC)(c3cc4c(cc3OC)N(C=O)[C@H]3[C@@](O)(C(=O)OC)[C@H](OC(C)=O)[C@]5(CC)C=CCN6CC[C@]43[C@@H]65)C2)C1 (some centres undefined) as the compound, how does the Potency read?
Its Potency is 0.447 µM (active).

Which Potency does the source give for CC1(CCOC2OC(CO)C(O)C(O)C2O)CCC23OC2(C1)C(O)CC1C(C)(C(=O)O)CCCC13C (centres undefined) here?
The Potency was “inactive”.

Which Potency does the source give for CC(=O)NCC(=O)N1C2CCC1c1cc(Nc3ncc(C(F)(F)F)c(NC4CCC4)n3)ccc12 (centres undefined) here?
Its Potency is 14.1 µM (active).

Which Potency does the source give for C[C@@H]1COCCN1c1cc(C2(S(C)(=O)=O)CC2)nc(-c2cccc3[nH]ccc23)n1 here?
Its Potency is 3.16 µM (active).

For CN1CCN(c2ccc(C(=O)Nc3n[nH]c4ccc(Cc5cc(F)cc(F)c5)cc34)c(NC3CCOCC3)c2)CC1, which Potency is on record?
Its Potency is “inactive”.

O=C(Nc1ccc(Cl)cc1F)c1ccccc1O was tested. Which Potency did it give?
The Potency was 15.8 µM (active).

For O=C1N=C(N2CCOCC2)CN1c1ccc(Cl)cc1, which Potency is on record?
The Potency was “inactive”.

How did the Potency turn out when CC(C)c1c2cc(-c3ccnc(NC4CCC(NC5CCOCC5)CC4)n3)ccc2nn1C (centres undefined) was run?
The Potency was 0.316 µM (active).

CC1=C(C(=O)OCc2ccccc2)C(c2ccc(-c3ccccc3)cc2)NC(=O)N1CCCCCC(=O)O (centres undefined) was tested. Which Potency did it give?
Its Potency is “inactive”.

How did the Potency turn out when O=C(c1cn(Cc2cncn2Cc2ccc(Br)cc2)cc1-c1cccc2ccccc12)N1CCOCC1 was run?
The Potency was “inactive”.

How did the Potency turn out when CC(C)CCC[C@@H](C)[C@H]1CC[C@H]2[C@@H]3CC(=O)[C@H]4C[C@@H](O)CC[C@]4(C)[C@H]3CC[C@]12C was run?
Its Potency is “inactive”.

For CC(=O)OC1C(=O)C2(C)C(O)CC3OCC3(OC(C)=O)C2C(OC(=O)c2ccccc2)C2(O)CC(OC(=O)C(O)C(NC(=O)c3ccccc3)c3ccccc3)C(C)=C1C2(C)C (centres undefined), which Potency is on record?
Its Potency is 0.316 µM (active).

For Cc1ccc(C(=O)Nc2noc3ccccc23)cc1, which Potency is on record?
The Potency was 15.8 µM (active).

CCC1C(=O)OC23C=C[C@@H]4C(C(=O)O)=CO[C@H](O[C@@H]12)[C@@H]43 (some centres undefined) was tested. Which Potency did it give?
The Potency was “inactive”.
